Records with an inconclusive call do not appear. Values without a mark were called inactive. Activity calls are given as the source filed them. Calls come from the whole dose curve; as a rule, active = well fitted cell-killing curve with a large enough effect; inconclusive = small, poorly fitted or top-dose-only effect; inactive = no such curve, though single readings can be large or run the other way.
Potency is the fitted concentration of half-maximal effect.

The nature of the test: qHTS of pediatric cancer cell lines to identify multiple opportunities for drug repurposing: Primary screen for SK-N-MC cells (AID 1347093). The following applies: SK-N-MC viability, CellTiter-Glo luminescence, 48 h; series mostly up to 46 µM; activity change, negative = cytotoxic: at the top concentration. An excerpt:
Drug repurposing or repositioning has been offered as a strategy for drug development in oncology programs. This approach has special potential for childhood cancers and other rare or orphan diseases, where the expected return on new drug development has been a disincentive to pharmaceuticals.
In this project we exploit the poly-pharmacology of drugs to discover new indications via phenotypic screening of a panel of 19 well-characterized cell lines derived from solid tumors seen in children and adolescents. The goal is to identify approved drugs with previously unrecognized anticancer properties that has the potential to reveal new mechanisms and biological processes involved in carcinogenesis or drug resistance. We employed a titration-based paradigm (quantitative high-throughput screening or qHTS), where all compounds were tested at multiple concentrations for their effect on cell viability. Concentration-response curves (CRCs) were derived directly from the primary screen, and both potency and efficacy values were used to identify compounds with robust bioactivity profiles. We screened the NIH Chemical Genomics Center (NCGC) Pharmaceutical Collection (NPC) and Mechanism Interrogation Plate (MIPE) small molecule collections of approved and investigational compounds against these cell lines; and measured metabolically active cells after 48 hours of compound treatment as a proxy for cell viability.
Assay Submitter: Nathalia J. Martinez, National Center for Advancing Translational Sciences, National Institutes of Health, Rockville, MD, USA; email: natalia.martinez@nih.gov
[1] Shen, M et al. Quantitative high-throughput phenotypic screening of pediatric cancer cell lines identifies multiple opportunities for drug repurposing. Oncotarget 2017 Dec 19;9(4):4758-4772. PMID 29435139.
The cells were obtained from University of North Carolina (UNC), Pediatric Preclinical Testing Program (PPT), and Coriell Institute (CI).
qHTS cell viability assay:
Cells were assayed in growth media at a density of 500-1,000 cells/well. Five microliters of cells were dispensed into 1,536-well, white, solid-bottom, TC-treated plates (Greiner Bio One) using a multidrop dispenser and incubated at 37 degrees C, 5% CO2, under a humidified atmosphere for 5 hours. Twenty-three nanoliters of compounds and controls (neutral control DMSO or positive control bortezomib at final concentration of 2.3 µM) were subsequently transferred by Kalypsys pintool. For primary screens, the MIPE collection was tested at 11-point dilutions (final concentrations range from 0.78 nM to 46 µM) and the NPC collection at 8-point dilutions (final concentrations range from 0.59nM to 46 µM). Compounds tested in follow-up screens were assayed at 11-point dilutions. Cells were incubated for 48 hours, followed by addition of 3 uL of CellTiter-Glo (Promega). After a 15 min incubation at room temperature, samples were analyzed for luminescence intensity using a ViewLux High-throughput CCD imager equipped with clear filters.
(Quantitative high-throughput screening tests each substance at several concentrations.)
For the compound `COc1cc(Nc2nc3ccccc3nc2NS(=O)(=O)c2ccc(NC(=O)c3ccc(C)c(OC)c3)cc2)cc(OC)c1`, the Potency was 26.4 µM (active).

As for `FC(F)(F)c1ccc(C=Cc2nc(COc3ccc(CCCCn4ccnn4)cc3)co2)cc1`, the Potency is 0.0093 µM (active). For `O=C1C(CCC(O)c2ccc(F)cc2)C(c2ccc(O)cc2)N1c1ccc(F)cc1` (stereo not given), the “activity change, negative = cytotoxic” value is 14.6%. For `CCCCn1c(=O)n(Cc2ccccc2F)c(=O)c2[nH]c(Cc3ccc(NC(C)=O)cc3)nc21`, the Potency is 10.5 µM (active). Take `COc1nccc(-c2c(-c3ccc(F)cc3)ncn2C2CCNCC2)n1`: the “activity change, negative = cytotoxic” value is -17%. Regarding `CC[C@H](NC(=O)[C@H](C)NC)C(=O)N1C[C@@H](O)C[C@H]1Cc1c(-c2[nH]c3cc(F)ccc3c2C[C@H]2C[C@H](O)CN2C(=O)[C@H](CC)NC(=O)[C@H](C)NC)[nH]c2cc(F)ccc12`, the Potency was 1.18 µM (active).

For `CNC(=O)c1cc(COc2nnc(Nc3ccc(Cl)cc3)c3ccoc23)ccn1`, the Potency is 23.5 µM (active).

Turning to `CN(C(Cc1ccc(OS(=O)(=O)c2cccc3cnccc23)cc1)C(=O)N1CCN(c2ccccc2)CC1)S(=O)(=O)c1cccc2cnccc12` (stereo not given), the Potency is 0.418 µM (active). As for `COc1cc(CNC(=O)CCCCC=CC(C)C)ccc1O`, the “activity change, negative = cytotoxic” value is -30.6%. Regarding `CN1CCC[C@H]1CCO[C@](C)(c1ccccc1)c1ccc(Cl)cc1`, the Potency was 20.9 µM (active). As for `C[C@@H]1O[C@@H](O[C@H]2CC[C@@]3(C)[C@H](CC[C@@H]4[C@H]3C[C@@H](O)[C@]3(C)[C@@H](C5=CC(=O)OC5)CC[C@]43O)C2)C[C@H](O)[C@@H]1O[C@H]1C[C@H](O)[C@H](O[C@H]2C[C@H](O)[C@@H](O)[C@@H](C)O2)[C@H](C)O1` (stereo in doubt), the Potency was 0.108 µM (active).

`COc1ccc(-c2cc(=O)c3c(O)cc(O[C@@H]4O[C@H](CO[C@@H]5O[C@@H](C)[C@H](O)[C@@H](O)[C@@H]5O)[C@@H](O)[C@H](O)[C@@H]4O)cc3o2)cc1O`: the Potency is 7.43 µM (active). With `COc1cc(F)c(C(C)C)cc1-c1ccc(C(F)(F)F)cc1CN1C(=O)O[C@H](c2cc(C(F)(F)F)cc(C(F)(F)F)c2)[C@@H]1C`, the “activity change, negative = cytotoxic” value is -10.7%. With `Cc1c(-c2cccc3c(CCCOc4cccc5ccccc45)c(C(=O)O)n(Cc4cccnc4)c23)c(COc2ccc(N3CCN([S+](=O)([O-])N(C)C)CC3)cc2)nn1C`, the Potency is 10.5 µM (active). Take `CN(C)CCOc1cc(-c2cn[nH]c2)ccc1NC(=O)C1COc2ccccc2O1` (stereo not given): the Potency is 8.33 µM (active). Still for that read-out and setting: to `COc1cc([C@H]2Oc3cc([C@H]4Oc5cc(O)cc(O)c5C(=O)[C@H]4O)ccc3O[C@H]2CO)ccc1O` belongs 20.9 µM (active); to `C[C@@]1(C(=O)Nc2ccc(F)nc2)CCCN1c1nc(Nc2cc(C3CC3)[nH]n2)c2cccn2n1`, 0.001 µM (active); to `CNc1nc(-c2ccc3c(N)n[nH]c3c2)cc(N2C[C@@H](C(=O)NC3CCCCC3)CC[C@@H]2C)n1`, 4.18 µM (active). The same measure, in the same setting: the value for `CCCCCCCCCCCCCC(=O)N[C@H](CO)[C@H](O)c1ccc([N+](=O)[O-])cc1` was 18.7 µM (active).

As for `COc1nc(C)cnc1NS(=O)(=O)c1cccnc1-c1ccc(-c2nnco2)cc1`, the “activity change, negative = cytotoxic” value is 0.611%. Take `COc1cc2ncn(-c3cc(OCc4ccccc4S(C)(=O)=O)c(C#N)s3)c2cc1OC`: the Potency is 13.2 µM (active). `CC(C)(C)c1nc(-c2cccc(NS(=O)(=O)c3c(F)cccc3F)c2F)c(-c2ccnc(N)n2)s1`: the Potency is 0.59 µM (active). Still for that read-out and setting: the value for `N#CC(c1ccnc(NCCc2cccnc2)n1)c1nc2ccccc2s1` (stereo not given) was 11.8 µM (active); that for `C#C[C@]1(O)CC[C@H]2[C@H]3CCc4cc(OC)ccc4[C@H]3CC[C@@]21C` was 20.9 µM (active); that for `COc1cc(Cl)cn2c(-c3cccc(NC4CNC4)n3)cnc12` was 2.96 µM (active). Take `CN(C)CCCNC(=O)c1ccc(-c2cc(O)c3ncccc3c2)cc1`: the “activity change, negative = cytotoxic” value is 2.4%. Still for that read-out and setting: to `Cc1ccccc1C(C(=O)NC1CCCCC1)N(C(=O)CNc1ccc(C#N)cc1)c1cccc(F)c1` (stereo not given) belongs -22.2%. Regarding `C[C@@H]1[C@H](O)[C@@H](C)C=CC=CC=CC=CC=CC=CC=C[C@H](O[C@@H]2O[C@H](C)[C@H](O)[C@H](N)[C@@H]2O)C[C@@H]2O[C@](O)(C[C@@H](O)C[C@@H](O)[C@H](O)CC[C@@H](O)C[C@@H](O)CC(=O)O[C@H]1C)C[C@H](O)[C@@H]2C(=O)O`, the Potency was 0.118 µM (active).

`Nc1nc(Cl)nc2c1ncn2[C@@H]1O[C@H](CO)[C@@H](O)[C@H]1F`: the Potency is 0.001 µM (active). As for `C[C@@]1(c2cc(-c3cncnc3)c(F)cc2F)CCSC(N)=N1`, the Potency is 2.96 µM (active). The same measure, in the same setting: the value for `Cc1ccc(C(=O)N(CCCN)[C@@H](c2nc3cc(Cl)ccc3c(=O)n2Cc2ccccc2)C(C)C)cc1` was 0.0017 µM (active). Take `O=C(O)C1=CO[C@@H](O[C@@H]2O[C@H](CO)[C@H](O)[C@H](O)[C@H]2O)[C@@H]2C(CO)=CC[C@H]12`: the “activity change, negative = cytotoxic” value is -0.61%.

Regarding `CN(C)CCN(C)C(=O)c1ccc(NC(=O)Nc2ccc(-c3nc(N4CCOCC4)c4ccn(CC(F)(F)F)c4n3)cc2)cc1`, the Potency was 0.0264 µM (active). `CCn1c(-c2nonc2N)nc2cncc(CNC3CCNCC3)c21`: the “activity change, negative = cytotoxic” value is -69.9%. For `COc1cc(N2CCN(C)CC2)ccc1Nc1nc(N)c(C(=O)c2c(Cl)cccc2Cl)s1`, the Potency was 16.6 µM (active). `NC(=O)c1noc([C@H](CCCC2CCCCC2)CC(=O)NO)n1`: the Potency is 7.43 µM (active). Same read-out and setting: to `COc1c(C)c2c(c(O)c1CC=C(C)CCC(=O)OCCN1CCOCC1)C(=O)OC2` belongs 1.18 µM (active); to `C[C@@H](NC(=O)c1ncnc(N)c1Cl)c1ncc(C(=O)Nc2cc(C(F)(F)F)c(Cl)cn2)s1`, 16.6 µM (active); to `NS(=O)(=O)c1ccc(Nc2nc(OCC3CCCCC3)c3[nH]cnc3n2)cc1`, 6.62 µM (active). With `O=C(O)CCC=CCC[C@@H]1[C@H](N2CCCCC2)[C@@H](O)C[C@@H]1OCc1ccc(-c2ccccc2)cc1`, the Potency is 26.4 µM (active).

Source of the values: PubChem BioAssay (NCATS).
